Experimental data: publication PMC7862700, “An all-to-all approach to the identification of sequence-specific readers for epigenetic DNA modifications on cytosine”

Columns and labels:
Assay in all cases: DAPPL (digital affinity profiling via proximity ligation, sequencing); 10 mM Tris-HCl pH 7.5, 50 mM NaCl, 1 mM DTT, 4% glycerol, room temperature, 30 min; GST-TFs on glutathione beads, 16-mer random dsDNA library, 0.1% formaldehyde crosslink after washing; high values mean tight binding
Details in all cases: protein: recombinant; tags: N-terminal GST; dsDNA, one strand shown
ERF = molecular target: T1, ERF (Homo sapiens, UniProt P50548 1-548)
T1 sequence: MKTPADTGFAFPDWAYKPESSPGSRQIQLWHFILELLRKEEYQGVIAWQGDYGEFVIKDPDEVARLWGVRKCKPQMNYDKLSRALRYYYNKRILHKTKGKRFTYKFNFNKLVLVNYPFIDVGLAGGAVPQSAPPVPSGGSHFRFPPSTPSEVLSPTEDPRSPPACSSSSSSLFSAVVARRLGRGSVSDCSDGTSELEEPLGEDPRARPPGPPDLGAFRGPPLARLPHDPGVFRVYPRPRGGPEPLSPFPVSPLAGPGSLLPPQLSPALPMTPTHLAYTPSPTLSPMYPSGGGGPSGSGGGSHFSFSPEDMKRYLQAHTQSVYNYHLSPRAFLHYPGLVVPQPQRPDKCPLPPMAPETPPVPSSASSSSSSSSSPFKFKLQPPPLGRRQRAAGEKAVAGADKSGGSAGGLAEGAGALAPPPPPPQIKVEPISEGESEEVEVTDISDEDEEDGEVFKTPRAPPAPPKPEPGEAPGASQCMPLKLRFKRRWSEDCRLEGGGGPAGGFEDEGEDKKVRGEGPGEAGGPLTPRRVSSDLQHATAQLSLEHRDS
In short: (§1)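 Yeast served to express human transcription factors as GST fusions, which were then captured on glutathione beads and labelled with DNA barcodes. Pooled with a tag-only sample, they were incubated with 200 nmole of a 16-mer random double-stranded DNA library for 30 min at room temperature in Tris/NaCl/DTT/glycerol buffer, washed, crosslinked with 0.1% formaldehyde, ligated by proximity, amplified by PCR and sequenced. Dividing each hexamer's read frequency for a factor by its frequency for the tag-only sample gives the binding signal.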

ETV3L = molecular target: T2, ETV3L (Homo sapiens, UniProt Q6ZN32 1-361)
T2 sequence: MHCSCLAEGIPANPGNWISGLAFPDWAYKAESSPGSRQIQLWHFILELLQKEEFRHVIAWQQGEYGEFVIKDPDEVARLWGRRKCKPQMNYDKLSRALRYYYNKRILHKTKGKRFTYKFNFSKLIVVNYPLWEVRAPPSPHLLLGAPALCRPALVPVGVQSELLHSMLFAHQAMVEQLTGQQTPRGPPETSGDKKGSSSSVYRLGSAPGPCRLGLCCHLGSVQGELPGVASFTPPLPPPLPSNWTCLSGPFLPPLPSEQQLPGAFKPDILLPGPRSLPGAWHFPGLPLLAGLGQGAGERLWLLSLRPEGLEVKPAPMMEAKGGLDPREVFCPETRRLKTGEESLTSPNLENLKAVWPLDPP
In short: as §1

ETS2 = molecular target: T3, ETS2 (Homo sapiens, UniProt P15036 1-469)
T3 sequence: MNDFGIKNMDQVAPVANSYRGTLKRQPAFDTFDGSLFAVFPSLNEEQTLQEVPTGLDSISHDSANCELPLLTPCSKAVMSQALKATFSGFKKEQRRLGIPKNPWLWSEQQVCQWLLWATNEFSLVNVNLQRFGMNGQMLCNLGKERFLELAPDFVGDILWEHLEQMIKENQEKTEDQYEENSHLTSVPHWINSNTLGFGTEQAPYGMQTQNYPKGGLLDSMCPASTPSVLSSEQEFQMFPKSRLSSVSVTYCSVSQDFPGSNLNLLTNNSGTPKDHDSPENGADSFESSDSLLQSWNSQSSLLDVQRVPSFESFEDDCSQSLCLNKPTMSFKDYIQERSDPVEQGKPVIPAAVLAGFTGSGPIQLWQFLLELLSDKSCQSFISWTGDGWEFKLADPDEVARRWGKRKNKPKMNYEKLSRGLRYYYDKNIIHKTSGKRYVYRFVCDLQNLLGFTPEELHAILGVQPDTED
In short: as §1

SPDEF = molecular target: T4, SPDEF (Homo sapiens, UniProt O95238 1-335)
T4 sequence: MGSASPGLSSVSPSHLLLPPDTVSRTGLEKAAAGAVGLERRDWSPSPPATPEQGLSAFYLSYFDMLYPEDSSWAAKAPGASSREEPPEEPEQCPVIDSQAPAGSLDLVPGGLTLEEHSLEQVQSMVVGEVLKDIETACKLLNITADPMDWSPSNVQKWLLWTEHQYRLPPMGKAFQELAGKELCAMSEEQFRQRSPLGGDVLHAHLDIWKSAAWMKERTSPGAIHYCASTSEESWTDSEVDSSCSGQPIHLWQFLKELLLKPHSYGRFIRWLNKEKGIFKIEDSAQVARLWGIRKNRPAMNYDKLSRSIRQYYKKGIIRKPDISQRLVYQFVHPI
In short: as §1

ETV7 = molecular target: T5, ETV7 (Homo sapiens, UniProt Q9Y603 1-341)
T5 sequence: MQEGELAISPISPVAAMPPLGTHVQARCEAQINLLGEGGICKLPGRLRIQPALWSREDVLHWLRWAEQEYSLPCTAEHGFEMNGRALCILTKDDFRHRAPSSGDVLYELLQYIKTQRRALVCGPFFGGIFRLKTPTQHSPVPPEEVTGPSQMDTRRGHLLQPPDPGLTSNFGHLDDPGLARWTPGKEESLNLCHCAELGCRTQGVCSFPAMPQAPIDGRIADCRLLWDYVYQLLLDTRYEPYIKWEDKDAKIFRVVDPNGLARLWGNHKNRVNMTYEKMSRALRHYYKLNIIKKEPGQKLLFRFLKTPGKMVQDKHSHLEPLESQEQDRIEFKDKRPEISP
In short: as §1

ELF5 = molecular target: T6, ELF5 (Homo sapiens, UniProt Q9UKW6-2 1-255)
T6 sequence: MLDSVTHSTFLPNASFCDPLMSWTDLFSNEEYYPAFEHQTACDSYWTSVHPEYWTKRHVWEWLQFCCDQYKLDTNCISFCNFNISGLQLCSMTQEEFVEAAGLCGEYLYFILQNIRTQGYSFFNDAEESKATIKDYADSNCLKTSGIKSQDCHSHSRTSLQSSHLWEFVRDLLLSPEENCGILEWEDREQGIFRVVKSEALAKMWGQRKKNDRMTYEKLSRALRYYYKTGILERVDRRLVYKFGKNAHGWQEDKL
In short: as §1

ETV3 = molecular target: T7, ETV3 (Homo sapiens, UniProt P41162-2 1-143)
T7 sequence: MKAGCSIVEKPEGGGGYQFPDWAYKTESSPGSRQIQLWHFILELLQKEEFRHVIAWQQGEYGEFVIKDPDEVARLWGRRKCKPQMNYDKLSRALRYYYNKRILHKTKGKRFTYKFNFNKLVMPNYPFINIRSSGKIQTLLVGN
In short: as §1

ETV6 = ETV6 (Homo sapiens, UniProt P41212 1-452)
ETV6, sequence (P41212 whole entry): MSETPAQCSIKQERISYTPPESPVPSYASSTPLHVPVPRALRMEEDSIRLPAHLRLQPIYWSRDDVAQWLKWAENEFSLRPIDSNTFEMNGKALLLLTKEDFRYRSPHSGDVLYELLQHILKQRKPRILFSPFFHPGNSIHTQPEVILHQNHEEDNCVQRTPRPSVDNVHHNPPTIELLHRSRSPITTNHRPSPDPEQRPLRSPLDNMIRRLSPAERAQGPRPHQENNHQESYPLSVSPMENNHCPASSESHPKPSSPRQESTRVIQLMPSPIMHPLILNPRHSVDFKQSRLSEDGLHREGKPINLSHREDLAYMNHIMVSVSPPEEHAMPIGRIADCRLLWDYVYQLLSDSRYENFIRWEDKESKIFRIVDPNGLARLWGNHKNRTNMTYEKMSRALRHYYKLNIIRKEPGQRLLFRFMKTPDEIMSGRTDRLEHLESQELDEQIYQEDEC
In short: as §1

Sequence | binding signal (ERF) | binding signal (ETV3L) | binding signal (ETS2) | binding signal (SPDEF) | binding signal (ETV7) | binding signal (ELF5) | binding signal (ETV3) | binding signal (ETV6)
CACCGA | 1.05 fold enrichment (6-mer frequency, TF over GST control) | 1.02 fold enrichment (6-mer frequency, TF over GST control) | 1.12 fold enrichment (6-mer frequency, TF over GST control) | 1.04 fold enrichment (6-mer frequency, TF over GST control) | 1.11 fold enrichment (6-mer frequency, TF over GST control) | 1.04 fold enrichment (6-mer frequency, TF over GST control) | 1.01 fold enrichment (6-mer frequency, TF over GST control) | 1.03 fold enrichment (6-mer frequency, TF over GST control)
TGCCAC | 1.14 fold enrichment (6-mer frequency, TF over GST control) | 1.28 fold enrichment (6-mer frequency, TF over GST control) | 1.23 fold enrichment (6-mer frequency, TF over GST control) | 1.15 fold enrichment (6-mer frequency, TF over GST control) | 1.21 fold enrichment (6-mer frequency, TF over GST control) | 1.16 fold enrichment (6-mer frequency, TF over GST control) | 1.18 fold enrichment (6-mer frequency, TF over GST control) | 1.24 fold enrichment (6-mer frequency, TF over GST control)
TGATCC | 1.23 fold enrichment (6-mer frequency, TF over GST control) | 1.28 fold enrichment (6-mer frequency, TF over GST control) | 1.25 fold enrichment (6-mer frequency, TF over GST control) | 1.63 fold enrichment (6-mer frequency, TF over GST control) | 1.12 fold enrichment (6-mer frequency, TF over GST control) | 1.35 fold enrichment (6-mer frequency, TF over GST control) | 1.24 fold enrichment (6-mer frequency, TF over GST control) | 1.26 fold enrichment (6-mer frequency, TF over GST control)
TCTGGT | 1.34 fold enrichment (6-mer frequency, TF over GST control) | 1.26 fold enrichment (6-mer frequency, TF over GST control) | 1.16 fold enrichment (6-mer frequency, TF over GST control) | 1.28 fold enrichment (6-mer frequency, TF over GST control) | 1.35 fold enrichment (6-mer frequency, TF over GST control) | 1.26 fold enrichment (6-mer frequency, TF over GST control) | 1.29 fold enrichment (6-mer frequency, TF over GST control) | 1.17 fold enrichment (6-mer frequency, TF over GST control)
CTTGAC | 1.16 fold enrichment (6-mer frequency, TF over GST control) | 1.17 fold enrichment (6-mer frequency, TF over GST control) | 1.12 fold enrichment (6-mer frequency, TF over GST control) | 1.13 fold enrichment (6-mer frequency, TF over GST control) | 1.2 fold enrichment (6-mer frequency, TF over GST control) | 1.21 fold enrichment (6-mer frequency, TF over GST control) | 1.22 fold enrichment (6-mer frequency, TF over GST control) | 1.23 fold enrichment (6-mer frequency, TF over GST control)
GCTCTG | 1.03 fold enrichment (6-mer frequency, TF over GST control) | 1.23 fold enrichment (6-mer frequency, TF over GST control) | 1.12 fold enrichment (6-mer frequency, TF over GST control) | 1.06 fold enrichment (6-mer frequency, TF over GST control) | 1.17 fold enrichment (6-mer frequency, TF over GST control) | 1.02 fold enrichment (6-mer frequency, TF over GST control) | 1.17 fold enrichment (6-mer frequency, TF over GST control) | 1.17 fold enrichment (6-mer frequency, TF over GST control)
CCCACG | 1.13 fold enrichment (6-mer frequency, TF over GST control) | 1.05 fold enrichment (6-mer frequency, TF over GST control) | 1.17 fold enrichment (6-mer frequency, TF over GST control) | 1.05 fold enrichment (6-mer frequency, TF over GST control) | 1.18 fold enrichment (6-mer frequency, TF over GST control) | 1.15 fold enrichment (6-mer frequency, TF over GST control) | 1.11 fold enrichment (6-mer frequency, TF over GST control) | 1.09 fold enrichment (6-mer frequency, TF over GST control)
